Numbering of substitutions follows the chain as printed.

Common to all, as to experiment: RPB-ELISA
Conditions in all cases: tags: N-terminal luciferase, C-terminal 6xHis; label: 5'-biotin; ssRNA

The target of one test is T1, v3.1_PPR7 (Artificial Sequence).
T1 chain: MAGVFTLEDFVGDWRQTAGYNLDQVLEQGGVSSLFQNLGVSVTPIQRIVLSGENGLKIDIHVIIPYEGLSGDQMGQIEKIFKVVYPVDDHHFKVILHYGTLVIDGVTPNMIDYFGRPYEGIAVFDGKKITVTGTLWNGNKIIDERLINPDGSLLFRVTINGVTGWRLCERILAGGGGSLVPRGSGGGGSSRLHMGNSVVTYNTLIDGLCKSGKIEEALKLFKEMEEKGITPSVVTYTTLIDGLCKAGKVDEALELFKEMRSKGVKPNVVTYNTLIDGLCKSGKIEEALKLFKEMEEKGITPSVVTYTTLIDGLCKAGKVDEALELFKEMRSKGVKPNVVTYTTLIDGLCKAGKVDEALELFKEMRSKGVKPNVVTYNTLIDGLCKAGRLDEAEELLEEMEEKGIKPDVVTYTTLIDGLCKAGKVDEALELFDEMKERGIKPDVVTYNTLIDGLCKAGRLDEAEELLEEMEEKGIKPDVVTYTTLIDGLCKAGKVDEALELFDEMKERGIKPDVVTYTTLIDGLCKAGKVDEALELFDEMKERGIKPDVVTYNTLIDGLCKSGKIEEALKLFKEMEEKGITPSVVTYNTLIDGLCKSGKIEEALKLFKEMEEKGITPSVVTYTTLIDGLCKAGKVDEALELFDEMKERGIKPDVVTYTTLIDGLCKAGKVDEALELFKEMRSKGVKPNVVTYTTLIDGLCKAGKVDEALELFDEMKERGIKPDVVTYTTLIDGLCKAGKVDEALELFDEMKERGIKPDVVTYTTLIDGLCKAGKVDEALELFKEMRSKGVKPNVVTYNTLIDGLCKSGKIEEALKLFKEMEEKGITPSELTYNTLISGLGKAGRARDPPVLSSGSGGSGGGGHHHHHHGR
In short, it runs like this: (§1)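 5′-biotinylated 30-base RNA probes (18-base target) immobilised on streptavidin plates, then bound 30 min at RT by E. coli lysate with luciferase-fused PPR protein (1.5×10⁸ LU/μL) in Tris pH 7.6 buffer. Binding = luminescence minus no-RNA background.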

In the next test the target is T2, NL_v2_PPR20 (Artificial Sequence).
T2 chain: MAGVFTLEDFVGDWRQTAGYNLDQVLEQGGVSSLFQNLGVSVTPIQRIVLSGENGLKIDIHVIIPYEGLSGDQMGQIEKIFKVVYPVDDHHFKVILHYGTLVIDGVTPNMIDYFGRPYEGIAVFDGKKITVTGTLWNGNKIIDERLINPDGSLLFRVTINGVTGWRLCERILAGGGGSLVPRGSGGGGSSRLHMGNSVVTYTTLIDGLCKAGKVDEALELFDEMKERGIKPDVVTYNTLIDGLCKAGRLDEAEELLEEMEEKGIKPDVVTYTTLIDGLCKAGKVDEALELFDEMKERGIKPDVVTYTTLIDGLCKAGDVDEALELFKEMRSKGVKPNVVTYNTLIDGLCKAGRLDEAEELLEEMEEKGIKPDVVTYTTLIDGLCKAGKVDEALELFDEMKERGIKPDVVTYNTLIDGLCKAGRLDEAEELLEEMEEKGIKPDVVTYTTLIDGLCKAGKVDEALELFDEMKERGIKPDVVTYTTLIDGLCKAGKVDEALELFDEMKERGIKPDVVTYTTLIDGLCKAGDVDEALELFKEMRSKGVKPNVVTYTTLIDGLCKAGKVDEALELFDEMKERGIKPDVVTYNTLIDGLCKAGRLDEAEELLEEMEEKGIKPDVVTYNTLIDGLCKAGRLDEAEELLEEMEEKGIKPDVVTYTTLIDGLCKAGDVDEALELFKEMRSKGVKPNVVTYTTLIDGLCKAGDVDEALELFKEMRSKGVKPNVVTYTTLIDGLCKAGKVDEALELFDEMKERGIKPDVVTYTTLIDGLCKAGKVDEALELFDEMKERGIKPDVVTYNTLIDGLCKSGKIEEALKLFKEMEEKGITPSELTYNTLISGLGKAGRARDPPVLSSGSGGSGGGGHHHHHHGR
The essentials: (§2)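 5′-biotinylated 30-base RNA probes holding 18-base targets were captured on streptavidin plates, blocked, then bound 30 min at room temperature with E. coli lysate of luciferase-fused PPR protein (1.5×10⁸ LU/μL) in Tris-HCl pH 7.6 buffer. After washing, luminescence minus no-RNA background gave binding power.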

For the next test, the target named is T3, NL_v2_PPR22 (Artificial Sequence).
T3 chain: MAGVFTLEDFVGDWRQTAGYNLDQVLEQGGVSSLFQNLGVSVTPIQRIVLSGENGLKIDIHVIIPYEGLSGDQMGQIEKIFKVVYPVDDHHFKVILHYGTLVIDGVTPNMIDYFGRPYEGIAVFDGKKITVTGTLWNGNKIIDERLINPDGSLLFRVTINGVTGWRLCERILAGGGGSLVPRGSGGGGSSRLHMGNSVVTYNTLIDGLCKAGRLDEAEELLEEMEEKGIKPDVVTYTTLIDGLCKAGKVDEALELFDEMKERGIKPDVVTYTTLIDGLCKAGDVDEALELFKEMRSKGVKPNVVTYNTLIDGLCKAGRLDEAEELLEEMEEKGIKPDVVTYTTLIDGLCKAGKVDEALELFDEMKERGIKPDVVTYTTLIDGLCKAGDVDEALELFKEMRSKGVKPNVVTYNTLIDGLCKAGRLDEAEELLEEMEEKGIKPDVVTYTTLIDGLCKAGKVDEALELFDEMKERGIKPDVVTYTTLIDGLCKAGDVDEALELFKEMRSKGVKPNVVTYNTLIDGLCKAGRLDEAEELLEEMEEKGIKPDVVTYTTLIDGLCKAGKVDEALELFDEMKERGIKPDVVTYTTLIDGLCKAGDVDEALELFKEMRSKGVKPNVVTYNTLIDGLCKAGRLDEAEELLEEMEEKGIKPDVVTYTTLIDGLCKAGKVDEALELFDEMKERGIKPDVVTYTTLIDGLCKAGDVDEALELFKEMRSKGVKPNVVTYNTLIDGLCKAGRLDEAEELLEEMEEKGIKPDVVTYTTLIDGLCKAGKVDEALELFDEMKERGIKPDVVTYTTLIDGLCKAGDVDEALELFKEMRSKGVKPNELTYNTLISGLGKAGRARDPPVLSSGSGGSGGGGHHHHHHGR
The essentials: as §2

The next test addresses T4, NL_v2_PPR16 (Artificial Sequence).
T4 chain: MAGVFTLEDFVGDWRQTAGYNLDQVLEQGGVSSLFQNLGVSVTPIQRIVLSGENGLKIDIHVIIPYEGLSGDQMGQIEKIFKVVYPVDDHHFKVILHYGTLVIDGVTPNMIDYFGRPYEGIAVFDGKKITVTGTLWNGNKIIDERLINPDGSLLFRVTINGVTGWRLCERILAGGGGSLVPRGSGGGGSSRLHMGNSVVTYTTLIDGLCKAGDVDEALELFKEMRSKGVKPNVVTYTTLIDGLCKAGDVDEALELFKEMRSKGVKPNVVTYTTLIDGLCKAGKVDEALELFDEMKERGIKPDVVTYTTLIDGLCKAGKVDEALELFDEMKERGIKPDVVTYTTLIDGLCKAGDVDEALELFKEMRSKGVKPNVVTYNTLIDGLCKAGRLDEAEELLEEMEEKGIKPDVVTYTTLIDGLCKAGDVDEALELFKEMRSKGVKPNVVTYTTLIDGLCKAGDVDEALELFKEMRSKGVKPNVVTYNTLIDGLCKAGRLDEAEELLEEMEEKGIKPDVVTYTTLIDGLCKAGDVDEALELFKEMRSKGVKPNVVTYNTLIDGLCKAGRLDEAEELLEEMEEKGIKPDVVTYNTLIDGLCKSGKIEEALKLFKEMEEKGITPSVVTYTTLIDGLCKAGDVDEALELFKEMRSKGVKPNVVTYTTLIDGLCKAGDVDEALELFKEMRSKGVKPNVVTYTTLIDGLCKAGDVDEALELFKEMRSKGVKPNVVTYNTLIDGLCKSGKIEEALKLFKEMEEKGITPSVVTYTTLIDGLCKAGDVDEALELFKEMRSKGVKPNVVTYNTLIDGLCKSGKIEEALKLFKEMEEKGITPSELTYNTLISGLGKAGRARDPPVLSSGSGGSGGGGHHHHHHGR
The essentials:
as §2

For a further test, the target named is T5, v3.1_PPR22 (Artificial Sequence).
T5 chain: T3 chain with D283K, D388K, D493K, D598K, D703K, D808K
The essentials: as §1

In the case of GACUCAGGAAUCGGCUCU, the binding signal with v3.1_PPR7 was 21 log2 luminescence.
As for GUGGGGGUGGUAGGAAAU, the binding signal stood at 22.4 log2 luminescence with NL_v2_PPR20; 21 log2 luminescence with NL_v2_PPR22; 22.1 log2 luminescence in the test with NL_v2_PPR16; 24.2 log2 luminescence with v3.1_PPR7; 20.8 log2 luminescence with v3.1_PPR22.
On to GUCAGAGGGUUCUGGAUU, for which the binding signal with v3.1_PPR7 came to 21.3 log2 luminescence.
With GGUGGUGAGGCCCUGGGC, the binding signal with NL_v2_PPR20 is 21.1 log2 luminescence; with v3.1_PPR7, 23.8 log2 luminescence; with v3.1_PPR22 it was 20.9 log2 luminescence.
Turning to GGUUAGAGAUACAGUGUG, in the test with v3.1_PPR7, the binding signal stood at 23.4 log2 luminescence.

Source of the values: patent publication US20220289795, “EFFICIENT METHOD FOR PREPARING PPR PROTEIN AND USE OF THE SAME” (EditForce, Inc., published 2022).
